Here are results for 87 molecules from PubChem BioAssay AID652017 (The Scripps Research Institute Molecular Screening Center, 2013).

Values joined by “and” are separate entries in the source; they are usually repeats but may differ in a detail not shown here. Equal entries are not always repeated. Screen size: about 370,000 compounds; about 3,800 (1%) were called active. The full list was thinned out, with actives kept by preference. Values without a mark were called inactive. Cut-off read from the data, not from the text of the source: active = activation above about 7.8%; inactive = the rest.

A short description of the experiment: SMARCA2 (BRM) function activators, primary screen, cell-based, luminescence, high throughput (AID 652017).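 Note: 0% = vehicle wells and 100% = reference activator wells.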 The note with it: MG213 cells, MMTV-luciferase reporter, dexamethasone, overnight; at 9.1 µM; active compounds read high. On the technique in general: A reporter such as luciferase makes a cellular process visible.
With `Cc1ccsc1C(=O)NC1CCCCC1C` (configuration not stated), the activation is -1.24%.

In the case of `Cc1cc(C)n2nc(CNS(=O)(=O)c3c(F)c(F)c(F)c(F)c3F)nc2n1`, the activation was 9.77% (active).

As to `O=C(COC(=O)c1cccnc1Cl)NC12CC3CC(CC(C3)C1)C2`, the activation is -0.27%.

As for `CC(=O)O[C@@]1(C(C)=O)CCC2[C@H]3C=C(C)C4=CC(=O)CC[C@@]4(C)C3CC[C@]21C` (some centres not stated), the activation was -9.82%.

Regarding `CC(=O)Nc1cc(-c2ccc(N3CCN(C)CC3)cc2)cn2c(-c3ccc(F)cc3)cnc12`, the activation was 12.3% (active).

For the molecule `Cn1c(SCC(=O)Nc2cccc(NC(=O)c3cccs3)c2)nnc1-c1ccncc1`, the activation was 2.18%.

Turning to `COc1cccc(CNC(=O)[C@H]2CCCN2C(=O)[C@H]2CCCN2C(=O)C2CCCCC2)c1`, the activation was -3.87%.

With `CCOC(=O)c1csc(NC(=O)C2CCCN(S(=O)(=O)c3ccc(Cl)s3)C2)n1` (configuration not stated), the activation is -3.75%.

Turning to `COc1ncnc2c1ncn2CCCNCCN1CCOCC1`, the activation is -1.94%.

For `Brc1ccc2nc(-c3ccccc3)c(Cc3ccccc3)n2c1`, the activation is 3.02%.

For `COC(C(=O)Nc1ccc(S(=O)(=O)Nc2ccc(C)c(C)c2)cc1)c1ccccc1` (configuration not stated), the activation is -2.54%.

Turning to `O=C(NC1CCCC1)C1CSCCS(=O)(=O)N1Cc1ccccc1` (configuration not stated), the activation was -0.49%.

`CCN(CC)C(=O)CSc1nnc(-c2cccc(OC)c2)o1`: the activation was 8.29% (active).

For `CCOC(=O)c1c(NC(=S)SC)sc(C(=O)N2CCc3ccccc3C2)c1C`, the activation was -2.6%.

As for `CCc1nc2ccc(C(=O)NCCNC(C)=O)cn2c1N(CC)Cc1cccc(Br)c1`, the activation was -2.59%.

Take `O=C(NCCCn1ccnc1)c1cc2c(s1)CCCC2`: the activation was -1.02%.

`COC(=O)[C@]1(C#N)CC(=O)N(CC2CCCCC2)[C@@H]1c1ccccc1`: the activation is -6.17%.

With `Cc1ccc(/C=N/NC(=O)C(NC(=O)c2ccccc2)c2n[nH]c(=O)c3ccccc23)cc1` (configuration not stated), the activation is -1.07%.

Regarding `O=C1C2CCCN2C(=O)N1CCCCN1CCN(c2cccc(C(F)(F)F)c2)CC1` (configuration not stated), the activation was 2.48%.

For the molecule `Cc1ccc(NC(=O)CN2CCC3(O)CCCCC3C2c2ccc3c(c2)OCO3)c(C)c1` (configuration not stated), the activation was 0.08%.

As for `COc1ccc(Cn2c(C)c(C)c(C#N)c2NC(=O)Nc2ccc(F)cc2)cc1`, the activation was 13.3% (active).

For the molecule `COC(=O)c1sc(-c2ccc(C(C)(C)C)cc2)cc1NC(=O)/C=C/C(=O)O`, the activation was 9.14% (active).

As to `COc1ccccc1Cc1c(-c2ccc(Cl)cc2)nc2ccc(Cl)cn12`, the activation is 4.42%.

`COc1ccccc1OCC(=O)O/N=C(\N)c1ccccn1`: the activation is 8.43% (active).

As to `Cc1ccc(NC(=S)NNC(=O)CSc2nnc(SCc3ccccc3Cl)s2)cc1`, the activation is -6.06%.

In the case of `Cc1ccc(-c2nc3ccc(Br)cn3c2Cc2ccccc2C(F)(F)F)cc1`, the activation was 8.44% (active).

`CCOc1cccc2c1OC1(CCCCC1)N1N=C(c3cccnc3)CC21` (configuration not stated): the activation was 8% (active).

For `COC(=O)C(C)n1cnc2c(nnn2-c2ccc(F)cc2)c1=O` (configuration not stated), the activation is 2.24%.

As to `N#Cc1ccccc1NC(=O)c1cccc(COc2ccc(Cl)cc2Cl)c1`, the activation was 9.56% (active).

On to `CCOc1ccccc1NC(=O)C12CC3CC(C1)CC(c1ccc(C)cc1)(C3)C2`, for which the activation is -1.92%.

Regarding `CCc1nc2c(OCCOc3ccccc3)cccn2c1N(C)C(=O)c1ccc(OC)cc1`, the activation is -6.52%.

Turning to `Cc1ccc(-c2c(C)n([O-])c3c([n+]2=O)CCC3)cc1`, the activation is 14.5% (active).

As for `CN(C)CC(=O)N[C@@H]1C[C@@H]2O[C@H](CO)CC[C@@H]2O[C@@H]1CCc1ccc(C#Cc2ccccc2)cc1`, the activation was 0.56%.

As for `CC(C)CNC(=O)OCc1cn(Cc2ccc(F)cc2)nn1`, the activation is -0.88%.

Take `COc1ccc(-c2cc3ncccc3cn2)cc1`: the activation is 8.94% (active).

For `CC(=O)Nc1ccc(Nc2nc3c(S(=O)(=O)c4ccc(C)c(C)c4)nnn3c3ccccc23)cc1`, the activation was 0.7%.

As to `COc1ccc(-n2c(SCC(=O)Nc3ccc4cn[nH]c4c3)nnc2-c2cccnc2)cc1`, the activation is 6.71%.

With `FC(F)(F)c1cccc(-c2cc3ccccc3nc2N2CCCC2)c1`, the activation is 0.37%.

Regarding `Cn1c(SCC(=O)c2cccs2)nnc1-c1ccco1`, the activation is 2.45%.

Regarding `CC(C)(C)n1nc(C2CC2)c(Br)c1NC(=O)c1ccccc1F`, the activation was -3.81%.

For `CC(C)c1ccc(S(=O)(=O)NC2CCCC2)cc1`, the activation was -1.52%.

For `Cc1cccc(CSc2ccc(-c3cccs3)nn2)c1`, the activation was 9.78% (active).

As for `O=C(Nc1cccc([N+](=O)[O-])c1)c1ccc2c(c1)OCO2`, the activation was 8.1% (active).

On to `CCOC(=O)c1ccccc1NC(=O)c1c(N)n(C)c(=O)[nH]c1=O`, for which the activation is -0.83%.

As for `O=C(Cn1nc(CNc2ccc(Cl)cc2)[n+]2c1CCCCC2)c1ccc(Cl)cc1`, the activation is -6.64%.

`O=C(CSc1nnc(-c2ccccn2)n1-c1ccc(Cl)cc1)Nc1ccccc1-c1ccccc1`: the activation was -4.51%.

For `COc1ccc(-c2nc3n(c(=O)c2C#N)CCS3)c(OC)c1`, the activation is -2.7%.

Take `COC(=O)[C@]12CCCCC=C1N(Cc1ccco1)C(=O)[C@H](CC(=O)NCC1CCCCC1)C2`: the activation is -5.18%.

For the molecule `CN(C(=O)c1cccc(NC(=O)Cc2cccc([N+](=O)[O-])c2)c1)C1CCCCC1`, the activation is -2.39%.

In the case of `CC(=O)N1CCc2cc(S(=O)(=O)NCCC(=O)N3CCCC3)ccc21`, the activation is -4.7%.

For the molecule `CC1CCCCC1NC(=O)CCS(=O)(=O)c1ccc2c(c1)NC(=O)CO2` (configuration not stated), the activation was -2.77%.

For the molecule `Cc1csc(Nc2ccc(Cl)cc2)[n+]1-c1ccc(Cl)cc1`, the activation is -3.27%.

Take `CC(C)CSc1nnc(-c2cccnc2)n1Cc1ccccc1`: the activation is -4.95%.

Consider `Cc1cc(-c2nc(C)c(-c3nnc(SCC(=O)Nc4ccccc4)n3C)s2)no1`, for which the activation was -1.01%.

Turning to `Oc1cccc2ccc(/C=C/c3ccc(Br)s3)nc12`, the activation was 10.9% (active).

Consider `O=C(NC1CCC1)c1ccc(C#CC2CC2)cn1`, for which the activation was 1.34%.

Consider `Cc1cc(Br)ccc1NC(=O)CCCOc1cc(=O)n(C)c2ccccc12`, for which the activation is -2.55%.

On to `CN(C(=O)CC1C(=O)NCCN1Cc1ccc2ccccc2c1)C1CCOCC1` (configuration not stated), for which the activation is -1.84%.

For `C=CCN(C(=O)[C@@H](CCCC)[C@@H](O)c1ccc(Cl)cc1)c1ccccc1`, the activation is -3.35%.

For `Cc1cc(=O)[nH]c(N/N=C/c2ccc3c(c2)OCCO3)n1`, the activation was 8.3% (active).

With `C[C@@H]1ON(C)[C@H]2C[C@H]3c4[nH]c5cccc(-c6ccc7c(c6)OCO7)c5c4CCN3C[C@@H]12`, the activation is -5.68%.

With `COc1ccc(S(=O)(=O)NC(C)C(=O)NCc2ccncc2)cc1Cl` (configuration not stated), the activation was -1.23%.

As to `CC[C@H](NC(=O)[C@H](Cc1ccccc1)NC(=O)[C@H]1O[C@@H](n2cnc3c(=O)[nH]c(N)nc32)[C@H](O)[C@@H]1O)c1ccccc1`, the activation is -4.41%.

With `COc1ccc(C(=O)OCCN(C)C2CN(Cc3cn(Cc4cccc(C)c4)nn3)S(=O)(=O)C2)cc1OC` (configuration not stated), the activation was -0.46%.

As for `O=C(CCCCCN1C(=O)C2C3C=CC(C3)C2C1=O)Nc1ccccn1` (configuration not stated), the activation was -1.58%.

In the case of `COC(=O)[C@]12C[C@H](CC(=O)NCCc3ccccc3OC)C(=O)N(Cc3ccco3)C1=C[C@H](C(C)C)O[C@@H]2C1CC1`, the activation was -4.32%.

Regarding `C/C(=N\NC(=S)NCc1ccccc1)C1CCCCC1`, the activation was 1.15%.

With `COc1ccc(NC(=O)Cn2ncn3c(cc4ccccc43)c2=O)c(OC)c1OC`, the activation is 1.32%.

Take `O=C(O)Cn1c(Cc2ccccc2)nc2ccccc21`: the activation is -0.68%.

For the molecule `COc1ccc(C(=O)CSc2nnc(-c3cnccn3)n2-c2ccc(C)cc2)cc1`, the activation was -2.56%.

With `CC(CCN1CCC(C(O)(c2ccccc2)c2ccccc2)CC1)Oc1ccc([N+](=O)[O-])cc1Cl` (configuration not stated), the activation is 5.01%.

For `COCc1nc2ccccc2n1Cc1ccccc1Br`, the activation is -3.44%.

Turning to `O=C(Nc1cccc2c1CCCC2)c1ccc(F)cc1`, the activation is -0.7%.

For the molecule `COc1ccc(N=C(C)c2sc3ccccc3c2O)cc1`, the activation is 11.4% (active).

Turning to `N/C(=N\OC(=O)CCc1ccccc1)c1ccc(Cl)cc1`, the activation is 5.53%.

For `COc1ccc(-c2ccc3nnc(SCC(=O)Nc4ccc(NC(C)=O)cc4)n3n2)cc1`, the activation was -0.74%.

For `CCCCNC(=O)C1CCC(CNS(=O)(=O)c2ccc(NC(C)=O)cc2)CC1` (configuration not stated), the activation was 12.9% (active).

For the molecule `COc1ccc(-c2cc(-c3nnc(SCc4ccc([N+](=O)[O-])cc4)n3N)[nH]n2)cc1`, the activation was -5.07%.

`COc1ccc(/C=C2\CC3(OC(C)=O)CCCN2C3)cc1` (configuration not stated): the activation is -1.45%.

Consider `O=C(O)c1ccccc1-c1ccccc1C(=O)NCCc1ccccc1`, for which the activation is 1.35%.

Consider `CC(=O)c1sc(N)nc1C`, for which the activation was -0.52% and -1.75%.

As to `COc1ccc(N(CC(=O)NC(C)(C)C)C(=O)c2ccco2)cc1`, the activation was -1.03%.

`Cc1cccc(-n2nc3c(c2NC(=O)c2cc4ccccc4o2)CS(=O)(=O)C3)c1`: the activation is -1.69%.

In the case of `CCN(CC)CCNC(=O)c1ccc(NC(=O)c2cc(-c3ccncc3)nc3ccccc23)cc1`, the activation was 8.42% (active).

For the molecule `Cc1nc2cc(S(=O)(=O)C(F)(F)F)ccc2s1`, the activation is 5.28%.

Turning to `O=C(Nc1cccc([N+](=O)[O-])c1)N1CCc2ccccc2C1`, the activation is 12.9% (active).

`COc1cccc(C(=O)Nc2cc3c(cc2Br)OCCCO3)c1`: the activation is 11% (active).
